Laboratory results as given in PubChem BioAssay (Tox21).
Values joined by “and” are separate entries in the source; they are usually repeats but may differ in a detail not shown here. Equal values may be shown once. Inconclusive results are not listed. More than one record can exist for a structure, and the calls need not agree. Active and inactive are the calls of the source. Calls follow the shape of the dose curve; as a rule, active = well fitted curve in the direction sought with a large enough effect in the repeat runs; inconclusive = weak or mixed curves; inactive = no such curve, though single readings can be large; an effect the other way counts as inactive or inconclusive.

Columns and labels:
[1] = qHTS RealTime-Glo MT Cell Viability Assay in HEK293 cells - 16 hour (AID 1224872); also: nearly all actives have a fitted effect of over 50% in size; also: potency is read from the fitted curve at half-maximal effect; as to activity change, negative = cytotoxicity: top concentration of the series differs between compounds
Method in brief: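 Reads taken at 0, 8, 16, 24, 32 and 40 h from the same wells. HEK293 cells (600/well) carried RealTime-Glo reagents from seeding, with compound added after a 5 h settle at 37 C.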

[2] = qHTS RealTime-Glo MT Cell Viability Assay in HepG2 cells - 8 hour (AID 1224873); also: nearly all actives have a fitted effect of over 55% in size; also: potency is read from the fitted curve at half-maximal effect
Method in brief: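 HepG2 cells mixed with RealTime-Glo MT reagents (NanoLuc plus cell-permeant prosubstrate) were seeded at 600 cells/well, incubated 5 h at 37 C/5% CO2, then pinned with compounds in DMSO; nonlytic luminescence tracked viability during 40 h treatment.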

[3] = qHTS RealTime-Glo MT Cell Viability Assay in HEK293 cells - 40 hour (AID 1224874); details: RealTime-Glo luminescence; max response: stronger effect = lower value; also: nearly all actives have a fitted effect of over 50% in size; also: potency is read from the fitted curve at half-maximal effect
Method in brief: (§1)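 Real-time viability in HEK293: signal arises when living cells convert a prosubstrate for NanoLuc in the medium, so luminescence tracks viable cell number. Compound (23 nL, DMSO) added 5 h post-seeding; kinetic reads at 0–40 h, 37 C.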

[4] = A CellTox Green Cytotoxicity Assay to monitor cytotoxicity in HEK293 cells - 24 hour (AID 1224875); also: nearly all actives have a fitted effect of over 45% in size; also: potency is read from the fitted curve at half-maximal effect; as to activity change: series mostly up to about 77 µM
Method in brief: (§2)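 Cells (HEK293, 600/well) and dye reagent are dispensed together. After 5 h at 37 C, 23 nL compound is pinned in. Plates stay at 37 C for 40 h with fluorescence read at 0h, 8h, 16h, 24h, 32h and 40h.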

[5] = A CellTox Green Cytotoxicity Assay to monitor cytotoxicity in HepG2 cells - 16 hour (AID 1224876); also: nearly all actives have a fitted effect of over 45% in size; also: potency is read from the fitted curve at half-maximal effect
Method in brief: (§3)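 Cells and non-lytic dye reagent are dispensed together (600 HepG2 cells/well) and incubated 5 h before DMSO compound transfer. Kinetic fluorescence is then recorded in the same wells during 40 h at 37 C.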

[6] = A CellTox Green Cytotoxicity Assay to monitor cytotoxicity in HepG2 cells - 24 hour (AID 1224878); also: nearly all actives have a fitted effect of over 45% in size; also: potency is read from the fitted curve at half-maximal effect
Method in brief: as §3

[7] = qHTS RealTime-Glo MT Cell Viability Assay in HEK293 cells - 0 hour (AID 1224880); also: top concentration of the series differs between compounds; nearly all actives have a fitted effect of over 45% in size
Method in brief: as §1

[8] = A CellTox Green Cytotoxicity Assay to monitor cytotoxicity in HEK293 cells - 32 hour (AID 1224881); also: nearly all actives have a fitted effect of over 40% in size; also: potency is read from the fitted curve at half-maximal effect
Method in brief: as §2

[9] = A CellTox Green Cytotoxicity Assay to monitor cytotoxicity in HepG2 cells - 40 hour (AID 1224879); also: nearly all actives have a fitted effect of over 40% in size; also: potency is read from the fitted curve at half-maximal effect
Method in brief: as §3

[10] = qHTS RealTime-Glo MT Cell Viability Assay in HepG2 cells - 32 hour (AID 1224877); also: nearly all actives have a fitted effect of over 55% in size; also: potency is read from the fitted curve at half-maximal effect
Method in brief: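 HepG2 suspension premixed with RealTime-Glo reagents is plated at 600 cells per well and left 5 h at 37 C/5% CO2. Compounds in DMSO then go in, and bioluminescence reflecting viable cell number is recorded over 40 h.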
% is scaled to controls: 0 for no effect and ±100 for the full control effect.

NC(=O)C(=O)N/N=C/c1ccc([N+](=O)[O-])o1
inactive: Potency [1] | Potency [2] | max response [3] 5.32% | Potency [4] | Potency [5] | Potency [6] | Potency [7] | Potency [8]

O=C(Nc1ccc(Cl)cc1)Nc1ccc(Cl)c(C(F)(F)F)c1
active: Potency [1] 8.49 µM | Potency [3] 5.35 µM | Potency [9] 19 µM
inactive: Potency [2] | Potency [4] | Potency [5] | Potency [7]

CC(=O)Oc1ccc(C2(c3ccc(OC(C)=O)cc3)Oc3ccccc3NC2=O)cc1
inactive: Potency [1] | Potency [2] | Potency [4] | Potency [5] | Potency [7]

COc1ccc(-n2nc(CCC(=O)N(C)O)cc2-c2ccc(Cl)cc2)cc1
inactive: Potency [1] | Potency [2] | Potency [4] | Potency [5] | Potency [10] | Potency [7]

CCN(CC)CCSC(=O)C(c1ccccc1)c1ccccc1
inactive: Potency [1] | Potency [2] | max response [3] -12.3% | Potency [5] | Potency [10] | Potency [7]

CCO[Si](CCCSSSSCCC[Si](OCC)(OCC)OCC)(OCC)OCC
inactive: Potency [1] | Potency [2] | max response [3] -16.8% | Potency [5] | Potency [10] | Potency [6] | Potency [9] | Potency [7]

Clc1cc(Cl)c(-c2c(Cl)c(Cl)cc(Cl)c2Cl)cc1Cl
inactive: Potency [1] | Potency [2] | Potency [4] | Potency [5] | Potency [6] | Potency [9] | Potency [7]

Cc1c(C)n(Cc2ccccc2)c2ccc(C(=O)OCCN(C)C)cc12
inactive: Potency [1] | Potency [2] | Potency [7]
active: Potency [5] 23.9 µM | Potency [10] 23.9 µM | Potency [6] 23.9 µM | Potency [9] 23.9 µM

CCCN(CCc1cccs1)[C@H]1CCc2c(O)cccc2C1
active: Potency [1] 15.1 µM | Potency [3] 21.3 µM | Potency [9] 23.9 µM
inactive: Potency [2] | Potency [10] | Potency [7]

CC1(C)COCN1
inactive: Potency [1] | Potency [2] | max response [3] -0.12% | Potency [5] | Potency [10] | Potency [6] | Potency [9] | Potency [7]

CN1CN(C)CN(C)C1
inactive: Potency [1] | max response [3] -12.7% | Potency [4] | Potency [5] | Potency [10] | Potency [6] | Potency [9] | Potency [7]

CN(C)CCOC(c1ccccc1)c1ccccc1 (tested in a mixture with another compound)
inactive: Potency [1] | Potency [2] | Potency [4] | Potency [5] | Potency [10] | Potency [6] | Potency [9] | Potency [7] | Potency [8]

O=C1NCN(c2ccccc2)C12CCN(CCCC(c1ccc(F)cc1)c1ccc(F)cc1)CC2
active: Potency [1] 19 µM | Potency [2] 10.7 µM | Potency [3] 19 µM | Potency [5] 9.52 µM | Potency [10] 6.01 µM | Potency [6] 7.56 µM | Potency [9] 6.74 µM | Potency [8] 23.9 µM
inactive: Potency [7]

Cc1cc(Nc2ccc(O)cc2)ccc1N
active: Potency [1] 24.4 µM | Potency [2] 43.5 µM | Potency [3] 19.4 µM | Potency [8] 43.5 µM
inactive: Potency [5] | Potency [6]

COc1ccc2sc(C(=O)Nc3nnn[nH]3)c(OC(C)C)c2c1
inactive: Potency [1] | Potency [2] | Potency [4] | Potency [5] | Potency [10] | Potency [9] | Potency [7]

CC1CCCCN1CCCOC(=O)c1ccc(OC2CCCCC2)cc1 (centres undefined)
active: Potency [1] 15.1 µM | Potency [3] 21.3 µM | Potency [6] 26.8 µM | Potency [9] 26.8 µM
inactive: Potency [2] | Potency [7]

O=C(Oc1ccccc1)c1cccc(C(=O)Oc2ccccc2)c1
inactive: Potency [1] | Potency [2] | max response [3] 5.48% | Potency [7]

CCN(CC)CCCN(c1ccccc1)C1Cc2ccccc2C1
active: Potency [9] 23.9 µM
inactive: Potency [1] | Potency [2] | Potency [4] | Potency [10] | Potency [8]

CC(CN(C)C)CN1c2ccccc2CCc2ccccc21 (centres undefined)
active: Potency [9] 23.9 µM
inactive: Potency [1] | Potency [2] | Potency [4] | Potency [10] | Potency [7] | Potency [8]

Cc1cncc(C)c1
inactive: Potency [1] | Potency [2] | max response [3] 0.584% | Potency [5] | Potency [10] | Potency [6] | Potency [9] | Potency [7]

O=C1NC2CCCCN2C12CCN(CCCN1c3ccccc3CCc3ccc(Cl)cc31)CC2 (centres undefined)
active: Potency [1] 8.49 µM | Potency [3] 8.49 µM | Potency [4] 19 µM | Potency [5] 23.9 µM | Potency [10] 23.9 µM | Potency [6] 23.9 µM | Potency [9] 23.9 µM
inactive: Potency [7]

CCN(CC)CCOC(=O)C1(C2CCCCC2)CCCCC1
active: Potency [1] 21.3 µM | Potency [4] 23.9 µM | Potency [5] 23.9 µM | Potency [6] 23.9 µM | Potency [9] 23.9 µM | Potency [8] 23.9 µM
inactive: Potency [2] | Potency [10]

N[C@@H](CSSC[C@H](N)C(=O)O)C(=O)O
inactive: activity change, negative = cytotoxicity [1] 13.2% [at 0.29 µM] | viability change, negative = cytotoxic [2] 3.56% [at 0.29 µM] | max response [3] 2.95% | activity change [4] 7.29% [at 0.29 µM, stronger effect = higher value] | cytotoxicity increase [9] 5.29% [at 0.29 µM] | activity change, negative = cytotoxicity [7] 18.3% [at 0.29 µM] | cytotoxicity increase [8] 2.69% [at 0.29 µM]

C1CC(COCC2CO2)CCC1COCC1CO1 (centres undefined)
inactive: Potency [1] | Potency [2] | Potency [4] | Potency [5] | Potency [10] | Potency [6] | Potency [9] | Potency [7] | Potency [8]

O=C(O)c1cccc(Cl)n1
inactive: Potency [1] | Potency [2] | max response [3] 7.12% | Potency [5] | Potency [10] | Potency [6] | Potency [7]

C=C(c1ccc(C(=O)O)cc1)c1cc2c(cc1C)C(C)(C)CCC2(C)C
active: Potency [6] 38.9 µM | Potency [9] 49 µM and 23.9 µM
inactive: Potency [1] | Potency [2] | Potency [10] | Potency [7]
30.9 µM (active) and inactive: Potency [8]
